Screens (PubChem BioAssay)
Gli-Sufu antag = Gli-Sufu pathway antagonists, primary screen, luciferase luminescence, Sufu-KO-LIGHT cells, uHTS. Sufu-KO-LIGHT fibroblasts, Gli luciferase reporter luminescence. inhibition, % at 5 µM. hit rate 0.74% among 340,000. AID 588413, 2011;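 active = inhibition above about 55%, limit read from the data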
SMARCA2 activ = SMARCA2 (BRM) function activators, primary screen, cell-based, luminescence, high throughput. MG213 cells, MMTV-luciferase reporter, dexamethasone, overnight. activation, % at 9.1 µM. hit rate 1% among 370,000; in the data active = activation above about 7.8%
697 NFkB inh = inhibitors of PMA/ionomycin-induced NF-kB reporter, 697 cells, primary screen, B-cell NF-kB inhibitor project, cell-based, luminescence, uHTS; 697 B-cell NF-kB luciferase reporter, 16 h; AID 435022, 2010; inhibition, % at 4 µM; hit rate 0.33% among 330,000; in the data active = inhibition above about 35%
esBAF inh = Bmi1 luciferase reporter increase in mESCs, primary screen, esBAF inhibitor project, mouse ES cells, Bmi1 luciferase knock-in, single point | reporter increase, % at 12.5 µM | hit rate 2% among 350,000 | 24 h; 100% = twice the neutral-well signal; in the data active = activation above about 40%;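 also: a rise in the Bmi1 reporter signal indicates esBAF inhibition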
Jurkat NFkB inh = inhibitors of induced NF-kB luciferase reporter, primary screen, TCR NF-kB activation inhibitor project, cell-based, luminescence, uHTS; AID 435003, 2010; hit rate 0.53% among 330,000; inhibition, % at 4 µM; Jurkat, PMA/ionomycin-induced NF-kB luciferase reporter; in the data active = inhibition above about 50%
Jurkat NFkB conf = PMA/ionomycin-induced NF-kB reporter inhibitors, Jurkat retest, confirmation, T-cell NF-kB inhibitor project, cell-based, luminescence, single concentration; hit rate 27% among 2,700; shares compounds with Jurkat NFkB inh; Jurkat NF-kB luciferase, 16 h; inhibition, % at 4 µM; AID 435020, 2010;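 active = inhibition reaching about 45% at 4 µM in either replicate, limit read from the data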
697 NFkB conf = PMA/ionomycin-induced NF-kB reporter inhibitors, 697 retest, confirmation, B-cell NF-kB inhibitor project, cell-based, luminescence, single concentration; inhibition, % at 4 µM; shares compounds with 697 NFkB inh; hit rate 35% among 2,000; AID 449746, 2010; 697 B-cell NF-kB luciferase, 16 h; in the data active = inhibition mostly above about 28%, no sharp cut-off; inactive = mostly below about 22%
Gli-Sufu confirm = Gli-SUFU pathway antagonists, confirmation, single concentration, luciferase luminescence, Sufu-KO-LIGHT cells. inhibition, % at 5 µM. shares compounds with Gli-Sufu antag. hit rate 40% among 2,500. Gli luciferase reporter;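 active = mean inhibition at 5 µM reaching about 45%, limit read from the data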
Gli cytotox = cytotoxicity in Sufu-KO-LIGHT cells, confirmation, cytotoxicity control for Gli-SUFU antagonist project, cell-based, ATP luminescence, single concentration. AID 651994, 2013. hit rate 32% among 2,500. shares compounds with Gli-Sufu antag. cytotoxicity, % at 5 µM;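 active = mean cytotoxicity at 5 µM above about 25%, limit read from the data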;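 also: cells exposed to compound overnight for roughly 16 to 18 hours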
Wnt3a counter = Wnt3a reporter signal inhibition, confirmation, counter-screen for Gli-SUFU antagonist project, Wnt-LIGHT cells, luminescence, single concentration; shares compounds with Gli-Sufu antag; Wnt3a-driven luciferase reporter; inhibition, % at 6.25 µM; hit rate 20% among 2,500; AID 651995, 2013;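 active = mean inhibition above about 25%, limit read from the data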
Large screens that a line does not name were inactive (follow-up assays come after a bar, where shown). Hits are enriched below; roughly 3.3% of the tested compounds scored in any of these assays.

Cc1ccccc1Nc1nc(NCc2ccco2)c2ccccc2n1	esBAF inh inconclusive
CCn1cc(SCC(=O)Nc2cc(C)on2)c2ccccc21	none
N=c1n(Cc2ccc(Cl)cc2)c2ccccc2n1CC(O)COc1ccccc1 (stereo not given)	none
C/C=C/COC(=O)c1[nH]c2c(c1C)C(=O)CC(c1ccco1)C2 (stereo not given)	Gli-Sufu antag 56, Jurkat NFkB inh 59 | Jurkat NFkB conf 43 | Gli-Sufu confirm 67 | Gli cytotox 60 | Wnt3a counter inactive
COCC(=O)N(C)C[C@@H]1Oc2ncc(-c3ccccc3F)cc2C(=O)N([C@H](C)CO)C[C@H]1C	none (no result: Gli-Sufu antag, SMARCA2 activ, 697 NFkB inh, Jurkat NFkB inh)
CO[C@H]1CN(C)C(=O)c2cc(NS(=O)(=O)c3cccc(F)c3)ccc2OC[C@@H](C)N(Cc2cc(F)ccc2F)C[C@@H]1C	none (no result: Gli-Sufu antag, SMARCA2 activ, 697 NFkB inh, Jurkat NFkB inh)
O=C(NC1CCN(Cc2ccccc2)CC1)c1ccc2c(c1)[nH]c(=O)n2Cc1ccc(F)cc1	Jurkat NFkB inh 64 (no result: esBAF inh) | Jurkat NFkB conf inactive | Gli-Sufu confirm inactive | Gli cytotox inactive | Wnt3a counter inactive
CC(C)(C)c1ccc(C(=O)O/N=C(\N)c2ccccn2)cc1	Gli-Sufu antag 86, Jurkat NFkB inh 59 | Jurkat NFkB conf 86 | Gli-Sufu confirm 91 | Gli cytotox inactive | Wnt3a counter 102
COc1ccc(CCNc2c(C)c(C)nc3ncnn23)cc1	Gli-Sufu antag 72, 697 NFkB inh 89, Jurkat NFkB inh 70 | Jurkat NFkB conf 65 | 697 NFkB conf 54 | Gli-Sufu confirm 70 | Gli cytotox 45 | Wnt3a counter 28
Cc1noc(C)c1NC(=O)Nc1ccc2c(c1)C(=O)N([C@H](C)CO)C[C@H](C)[C@H](CN(C)S(=O)(=O)c1ccc(F)cc1)O2	none (no result: Gli-Sufu antag, SMARCA2 activ, 697 NFkB inh, Jurkat NFkB inh)
C[C@@H]1CN([C@H](C)CO)C(=O)c2cc(NC(=O)c3ccncc3)ccc2O[C@H]1CN(C)S(=O)(=O)c1ccc(Cl)cc1	none (no result: Gli-Sufu antag, SMARCA2 activ, 697 NFkB inh, Jurkat NFkB inh)
Cc1cc(C(=O)CN2C(=O)c3ccccc3S2(=O)=O)c(C)n1CC1CCCO1 (stereo not given)	Gli-Sufu antag 83, 697 NFkB inh 44, Jurkat NFkB inh 79 | Jurkat NFkB conf inactive | 697 NFkB conf inactive | Gli-Sufu confirm 82 | Gli cytotox 54 | Wnt3a counter 99
CCn1ncc(C2=NOC(C(=O)NCc3ccc(Cl)cc3)C2)c1C (stereo not given)	Jurkat NFkB inh 74 | Jurkat NFkB conf 50 | Gli-Sufu confirm 50 | Gli cytotox 45 | Wnt3a counter inactive
O=S(=O)(c1cc(F)ccc1F)N1CCN(c2ncnc3ccccc23)CC1	Gli-Sufu antag 59, Jurkat NFkB inh 60 | Jurkat NFkB conf 58 | Gli-Sufu confirm 63 | Gli cytotox 58 | Wnt3a counter inactive
CC(C)NC(=O)N(C)C[C@H]1Oc2cc(-c3ccccc3F)ccc2S(=O)(=O)N([C@@H](C)CO)C[C@H]1C	none (no result: Gli-Sufu antag, SMARCA2 activ, 697 NFkB inh, Jurkat NFkB inh)
O=C(CSc1nnc(SCc2ccccc2)s1)N/N=C/C=C\c1ccco1	none (no result: esBAF inh)
O=C(Cc1ccccc1)N1C[C@H]2[C@@H](c3ccccc31)[C@@H](CO)N2C(=O)Cc1ccccc1	none (no result: Gli-Sufu antag, SMARCA2 activ, 697 NFkB inh, Jurkat NFkB inh)
COc1ccc(C(=O)CN2C(=O)c3ccccc3S2(=O)=O)cc1	Gli-Sufu antag 88, 697 NFkB inh 56, Jurkat NFkB inh 73 (no result: esBAF inh) | Jurkat NFkB conf 58 | 697 NFkB conf 60 | Gli-Sufu confirm 93 | Gli cytotox 38 | Wnt3a counter 102
Cc1ccc2[nH]cc(CCNC(=O)c3ccc4c(c3)OCO4)c2c1	none
c1ccc(-c2cnc(-c3ccccc3)nc2)cc1	none | 697 NFkB conf inactive
Cc1cc(NC(=O)CSc2ccc(-c3nc4cc(C)c(C)cc4[nH]3)cn2)no1	Gli-Sufu antag 97 (no result: SMARCA2 activ) | Jurkat NFkB conf inactive | Gli-Sufu confirm inactive | Gli cytotox 27 | Wnt3a counter inactive
CCC(O)C1CCN(C(=O)c2cc(COc3ccc4ncccc4c3)on2)CC1 (stereo not given)	Gli-Sufu antag 73, Jurkat NFkB inh 56 (no result: esBAF inh) | Jurkat NFkB conf 67 | Gli-Sufu confirm 65 | Gli cytotox inactive | Wnt3a counter 40
COC(=O)c1ccccc1NC(=O)Cn1c(-c2nonc2N)nc2ccccc21	Gli-Sufu antag 58, Jurkat NFkB inh 83 (no result: SMARCA2 activ) | Jurkat NFkB conf 51 | Gli-Sufu confirm 63 | Gli cytotox 63 | Wnt3a counter inactive
CCOC(=O)c1cccc(-c2ccc(C=O)o2)c1	none
CCN(CC)S(=O)(=O)c1cc(NC(=O)CNc2cccc(S(=O)(=O)N3CCCC3)c2)ccc1C	Gli-Sufu antag 72, Jurkat NFkB inh 57 (no result: SMARCA2 activ, esBAF inh) | Jurkat NFkB conf 60 | Gli-Sufu confirm 66 | Gli cytotox 31 | Wnt3a counter inactive
Cc1c(C(=O)Nc2ccc(-c3nnc4n3CCCCC4)cc2)oc2ccc(Br)cc12	none | Gli-Sufu confirm inactive | Gli cytotox inactive | Wnt3a counter inactive
Cc1ccc(S(=O)(=O)N(C)C[C@H]2Oc3ncc(-c4ccncc4)cc3C(=O)N([C@@H](C)CO)C[C@@H]2C)cc1	none (no result: Gli-Sufu antag, SMARCA2 activ, 697 NFkB inh, Jurkat NFkB inh)
Cc1cc(/C=N/n2cnnc2)c(C)n1-c1ccc(OCc2ccc(Cl)cc2Cl)cc1	Gli-Sufu antag 82, 697 NFkB inh 40, Jurkat NFkB inh 70 (no result: SMARCA2 activ, esBAF inh) | Jurkat NFkB conf inactive | 697 NFkB conf inactive | Gli-Sufu confirm 82 | Gli cytotox 35 | Wnt3a counter 68
CC1CCN(C(=O)COC(=O)c2cc3ccccc3oc2=O)CC1	none
COc1ccc(OCc2cc(C(=O)NCc3nc(C)cs3)no2)c(Cl)c1	esBAF inh inconclusive
Cc1ncoc1C(=O)NC1CCCc2c1cnn2-c1ccc(C(C)(C)C)cc1 (stereo not given)	Jurkat NFkB inh 60 | Jurkat NFkB conf 59 | Gli-Sufu confirm 45 | Gli cytotox inactive | Wnt3a counter inactive
